Reference: PubChem BioAssay (Tox21)
Inconclusive results are not listed. Activity calls are given as the source filed them. Calls follow the shape of the dose curve; as a rule, active = well fitted inhibition curve with a large enough effect in the repeat runs; inconclusive = weak or mixed curves; inactive = flat fitted curve, though single readings scatter.

Each compound was assayed against Voltage-gated inwardly rectifying potassium channel KCNH2 (Homo sapiens) (UniProt Q12809) (assay: Human Ether-a-go-go-Related Gene (hERG) channel small molecule antagonists: fluorescence cell-based qHTS assay (AID 1671200; also: nearly all actives have a fitted effect of over 50% in size)). Details: hERG-U2OS cells, FluxOR thallium flux fluorescence; series mostly up to 76.8 µM; activity change, negative = inhibition: at the top concentration.
Sequence of Voltage-gated inwardly rectifying potassium channel KCNH2 (Homo sapiens) (Q12809 whole entry, looked up): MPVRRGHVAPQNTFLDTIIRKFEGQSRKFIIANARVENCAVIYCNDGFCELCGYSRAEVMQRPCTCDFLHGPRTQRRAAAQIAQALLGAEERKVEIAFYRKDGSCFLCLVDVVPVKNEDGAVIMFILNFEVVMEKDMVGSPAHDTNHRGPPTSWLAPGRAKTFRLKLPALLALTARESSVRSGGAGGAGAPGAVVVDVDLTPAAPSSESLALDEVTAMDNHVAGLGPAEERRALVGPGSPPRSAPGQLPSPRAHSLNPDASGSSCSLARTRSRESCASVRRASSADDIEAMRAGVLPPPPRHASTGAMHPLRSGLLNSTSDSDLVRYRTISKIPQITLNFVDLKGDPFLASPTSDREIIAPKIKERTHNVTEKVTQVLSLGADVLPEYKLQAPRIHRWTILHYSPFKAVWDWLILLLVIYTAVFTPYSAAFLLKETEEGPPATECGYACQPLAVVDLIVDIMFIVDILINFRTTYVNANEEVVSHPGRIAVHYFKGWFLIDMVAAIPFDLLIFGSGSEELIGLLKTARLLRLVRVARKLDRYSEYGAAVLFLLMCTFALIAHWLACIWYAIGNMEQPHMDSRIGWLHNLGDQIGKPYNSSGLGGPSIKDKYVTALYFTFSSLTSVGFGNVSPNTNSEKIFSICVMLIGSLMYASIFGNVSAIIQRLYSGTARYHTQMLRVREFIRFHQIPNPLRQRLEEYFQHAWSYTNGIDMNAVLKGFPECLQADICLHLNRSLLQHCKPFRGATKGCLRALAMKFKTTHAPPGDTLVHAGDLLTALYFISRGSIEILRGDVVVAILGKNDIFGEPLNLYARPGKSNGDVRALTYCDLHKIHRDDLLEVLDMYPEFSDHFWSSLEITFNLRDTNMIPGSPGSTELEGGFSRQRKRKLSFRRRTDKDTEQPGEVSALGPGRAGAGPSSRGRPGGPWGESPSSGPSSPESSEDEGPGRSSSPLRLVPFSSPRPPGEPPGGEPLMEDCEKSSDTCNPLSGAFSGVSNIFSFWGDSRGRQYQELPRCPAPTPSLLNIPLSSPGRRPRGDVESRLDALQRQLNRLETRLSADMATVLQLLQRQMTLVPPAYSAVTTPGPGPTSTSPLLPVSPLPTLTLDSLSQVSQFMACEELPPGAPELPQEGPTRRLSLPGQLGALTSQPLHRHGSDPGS
Method in brief: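 First, 1000 cells per well are seeded and cultured overnight at 37 C. Next, FluxOR II dye is loaded for 1 h at room temperature, protected from light. After 10 more minutes, stimulus is added and fluorescence is read.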
% is scaled to controls: 0 for no effect and ±100 for the full control effect; potency is read from the fitted curve at half-maximal effect.

SMILES	activity change, negative = inhibition	Potency
O=C(O)c1cccc(-c2noc(-c3ccccc3F)n2)c1	-0.157% [at 35.3 µM] (inactive)	–
CN1CCCC(CC2c3ccccc3Sc3ccccc32)C1 (stereo unspecified)	–	4.77 µM (active)
O=C(O)CCC(=O)C(=O)O	0.649% (inactive)	–
O=C=Nc1ccc(Cl)c(Cl)c1	3.06% (inactive)	–
O=[N+]([O-])c1ccc(O/N=C/c2cc(Br)c(O)c(Br)c2)c([N+](=O)[O-])c1	8.49% (inactive)	–
CCCC(C(=O)OCCN(CC)CC)(c1ccccc1)c1ccccc1	–	8.49 µM (active)
C=C1C[C@@]23CC[C@H]4[C@@](C)(CCC[C@@]4(C)C(=O)O[C@@H]4O[C@H](CO)[C@@H](O)[C@H](O)[C@H]4O)[C@@H]2CC[C@]1(O[C@@H]1O[C@H](CO)[C@@H](O)[C@H](O[C@@H]2O[C@H](CO)[C@@H](O)[C@H](O)[C@H]2O)[C@H]1O[C@@H]1O[C@H](CO)[C@@H](O)[C@H](O)[C@H]1O)C3	-2.01% (inactive)	–
CC(C)Nc1cccnc1N1CCN(C(=O)c2cc3cc(NS(C)(=O)=O)ccc3[nH]2)CC1	–	9.52 µM (active)
COc1cc(C(=O)NCCCCCC(=O)O)cc(OC)c1OC	1.83% [at 35.3 µM] (inactive)	–
CC1=C(Br)C(=O)C(Br)=C/C1=C(/c1ccccc1S(=O)(=O)O)c1cc(Br)c(O)c(Br)c1C	2.02% [at 35.3 µM] (inactive)	–
N#CCCN(CCO)CCO	-3.61% (inactive)	–
CC(C)(C)C(=O)C(=O)O	2.35% (inactive)	–
CC1CC(C)C(=O)C1=O (stereo unspecified)	8.3% (inactive)	–
CC(=O)c1cc2ccccc2s1	3.23% [at 35.3 µM] (inactive)	–
C/C=C/C=C/C=O	2.88% (inactive)	–
C=CCc1ccccc1OCC(O)CNC(C)C (stereo unspecified)	-12.3% [at 35.3 µM] (inactive)	–
O=C(/C=C/c1ccccc1)OCCc1ccccc1	–	49 µM (active)
O=[N+]([O-])c1ccc(Nc2ccc(Nc3ccccc3)c(S(=O)(=O)O)c2)c([N+](=O)[O-])c1	9.18% (inactive)	–

SMILES	activity change, negative = inhibition	Potency
COC(=O)c1nc(Cl)c(Cl)nc1N	-24.3% [at 35.3 µM] (inactive)	–
CCCCCC#CC(=O)OC	0.516% (inactive)	–
Oc1c(I)cc(I)c2cccnc12	2.53% [at 35.3 µM] (inactive)	–
C[C@]1(Cn2ccnn2)[C@H](C(=O)O)N2C(=O)C[C@H]2S1(=O)=O	3.86% [at 35.3 µM] (inactive)	–
C=C(C)[C@@H]1CCC2=CCC[C@@H](C)[C@]2(C)C1	-9.77% (inactive)	–
CCC(OCCCOC)OC(C)=O (stereo unspecified)	0.259% (inactive)	–
O=C(Cn1ccnc1[N+](=O)[O-])NCCO	2.88% [at 35.3 µM] (inactive)	–
NC1[C@H]2CN(c3nc4c(cc3F)c(=O)c(C(=O)O)cn4-c3ccc(F)cc3F)C[C@@H]12 (stereo partly specified)	0.427% [at 35.3 µM] (inactive)	–
C=COCC(C)C	0.166% (inactive)	–
NCCNCCO	2.71% (inactive)	–
Oc1ccc(Cl)c2cccnc12	1.09% [at 35.3 µM] (inactive)	–
C[C@@H](O)[C@H]1C(=O)N2C(C(=O)O)=C([C@H]3CCCO3)S[C@H]12	1.69% [at 35.3 µM] (inactive)	–
C1COC1	0.0551% (inactive)	–
C[C@@H](O[C@H]1OCCN(Cc2n[nH]c(=O)[nH]2)[C@H]1c1ccc(F)cc1)c1cc(C(F)(F)F)cc(C(F)(F)F)c1	–	8.49 µM (active)
O=c1cc(-c2ccccc2)oc2ccc3ccccc3c12	-8.59% (inactive)	–
CCOC(=O)c1ccc(O)c(O)c1	4.36% [at 35.3 µM] (inactive)	–
O=C(O)C[C@H](NC(=O)OCc1ccccc1)C(=O)O	1.39% (inactive)	–
O=c1[nH]c2ccc(Cl)cc2o1	1.01% (inactive)	–
